# Sfp PPTase inh: qHTS Assay for Inhibitors of Bacillus subtilis Sfp phosphopantetheinyl transferase (PPTase). Biochemical Sfp PPTase activity, qHTS. 310,000 compounds, 3.5% hits. Potency, µM, without a hit: largest response in the series, negative = inhibition, actives largely listed as inhibitors. AID 1490, 2009;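 note: the enzyme is Sfp with the accession as filed and its product quenches rhodamine fluorescence; potency is the fitted concentration of half-maximal effect; 0% = enzyme reaction without inhibitor and -100% = no enzyme wells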
#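 After 15 min at room temperature with compound, 15 nM Sfp received 5 uM rhodamine-CoA plus 12.5 uM BHQ-2-ybbR (50 mM Hepes pH 7.6, 10 mM MgCl2). Rate came from the fluorescence difference over 30 min, ex 525/em 598 nm.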
# Tau fluor counter: Counterscreen qHTS for Inhibitors of Tau Fibril Formation, Fluorescence Polarization; tau K18 P301L Alexa594 fluorescence, heparin fibrillization; Potency, µM (titrated, usually from 57.7 µM), for the others: at the highest dose activity change, negative = decrease; 280,000 compounds, 0.93% hits; AID 1463, 2008; note: potency is the fitted concentration of half-maximal effect; nearly all actives have a fitted effect of over 55% in size
#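 Human tau K18 P301L (15 uM unlabeled, 0.24 uM Alexa 594-labeled) in 100 mM sodium acetate pH 7 with 20 uM heparin, 6 hr at 37 C. ThT 30 uM added, 1 hr ambient; Alexa 594 FP and total fluorescence read at 555/632 nm.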
# FBPA coupling cs: qHTS Assay for Inhibitors of Fructose-1,6-bisphosphate Aldolase from Giardia Lamblia: Coupling assay counterscreen. coupling enzyme system counterscreen, AmpLite Red fluorescence. activity change, negative = inhibition, % at 58.2 µM, hits read low. 290,000 compounds, 0.67% hits; in the data active = activity change below about -30%
#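 Activity here indicates interference with the coupling reaction, not aldolase inhibition. Compounds at 57.5 uM final met coupling enzymes for 10 min at RT; substrate and AmpLite Red detection followed, with a 525/598 nm fluorescence read after 20 min.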
# Tau fibril ThT: qHTS for Inhibitors of Tau Fibril Formation, Thioflavin T Binding; Microtubule-associated protein tau (Homo sapiens), P10636; recombinant tau K18 P301L, heparin-induced fibrillization, ThT fluorescence; Potency, µM (series often up to 57.4 µM), for the others: top-dose activity, negative = inhibition, usual class: inhibitors; 270,000 compounds, 2.1% hits; AID 1460, 2008; note: potency is the fitted concentration of half-maximal effect; nearly all actives have a fitted effect of over 55% in size
# Target sequence (P10636 561-689 P618L limits assumed): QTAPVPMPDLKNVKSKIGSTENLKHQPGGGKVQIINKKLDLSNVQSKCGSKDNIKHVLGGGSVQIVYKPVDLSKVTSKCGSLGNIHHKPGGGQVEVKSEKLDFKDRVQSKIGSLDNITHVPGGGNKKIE
#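 Fibril formation assay: tau K18 P301L at 15 uM with trace Alexa 594 label, heparin inducer 20 uM, pH 7 sodium acetate buffer, 37 C for 6 hr; endpoint ThT signal.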
# Tau FP inhib: qHTS for Inhibitors of Tau Fibril Formation, Fluorescence Polarization. Potency, µM (series often up to 57.7 µM), for inactives: top-dose activity, negative = inhibition, usual class: inhibitors. 280,000 compounds, 0.39% hits. K18 P301L tau heparin fibrillization, Alexa594 FP, 6 h. Microtubule-associated protein tau (Homo sapiens), P10636. AID 1468, 2008; note: potency is the fitted concentration of half-maximal effect; nearly all actives have a fitted effect of over 55% in size
#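 Read-out: fluorescence polarization of Alexa 594-labeled tau (0.24 uM), 555 nm excitation, 632 nm emission. Mixtures held 15 uM unlabeled K18 P301L, compound and 20 uM heparin, pH 7 acetate buffer, incubated 6 hr at 37 C.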
# Numbers without * were called inactive; ? = inconclusive; nt = no result given; ! = repeats disagree; [ ] = remark or other dose. Only some compounds are listed: those with a hit (about 5.2% of all), similar ones and a draw of the others. Unless noted, calls come from the whole dose curve; as a rule, active = well fitted curve in the direction sought with a large enough effect; inconclusive = small, poorly fitted or top-dose-only effect, or another doubt; inactive = no such curve, though single readings can be large; an effect the other way counts as inactive or inconclusive. Unless noted, % is set by controls: 0 for no effect and ±100 for the full control effect.
SMILES,Sfp PPTase inh,Tau fluor counter,FBPA coupling cs,Tau fibril ThT,Tau FP inhib
COc1ccc(/C(=C\C(=O)O)c2nccc3cc(OC)c(OC)cc23)cc1OC,-12%,-11%,0,-20%,-11%
O=C(CN1CCCCC1)N1CCCc2ccccc21,-11%,-6%,0,-5%,2%
COCc1cc(C)nc2c1C(=O)NC(c1ccc(F)cc1)N2Cc1ccccc1 (centres undefined),nt,-3%,nt,-3%,-13%
OCC1CCCCN1C(=S)NCc1ccco1 (centres undefined),50µM*,5%,0,-2%,14%
Cc1[nH][nH]c(=O)c1C(c1c(C)[nH][nH]c1=O)c1cn(Cc2ccc(Cl)c(Cl)c2)c2ccccc12,-13%,?,-49*,10µM*,?
CC(=O)c1cccc(NC(=O)c2ccc(-c3ccccc3[N+](=O)[O-])o2)c1,-69%,?,-59*,?,-5%
CC(=C/C(=O)O)/C=C/c1ccco1,?,-20%,-2,14µM*,?
COc1ccc(N2C(=O)C(Cl)=C(Nc3ccccc3OC)C2=O)cc1,-9%,?,0,?,?
CC(=O)c1sc(Nc2nc3cc4c(cc3s2)OCO4)nc1C,?,?,2,3.2µM*,0%
CN1C(=O)/C(=C\C(=O)c2cccs2)c2ccccc21,45µM*,-3%,0,?,1%
COc1ccc2nc(N=Nc3ccc(N(C)C)cc3)sc2c1,-1%,?,-2,0.89µM*,-13%
C=Cc1ccc(CSc2nc(-c3ccc(Cl)cc3)nc3c2Cc2c(CO)cnc(C)c2O3)cc1,nt,-2%,nt,2%,5%
COc1ccc(CCNC(=O)CCc2cn(Cc3ccc(F)cc3)c3ccccc23)cc1OC,nt,-23%,nt,-14%,11%
CCOC(=O)c1c(C)[nH]c(C)c1S(=O)(=O)NCC(=O)N(C)c1ccc(C)c(C)c1,nt,-9%,nt,-4%,-6%
O=C(O)CCc1ccc(-c2cccs2)n1CCc1ccccc1,20µM*,-16%,7,?,-13%
Cc1ccc2cc(C=C(C#N)C#N)c(N3CCCCC3)nc2c1,-13%,-17%,0,25µM*,?
Cc1ccc(NC(=O)C(OC(=O)c2ccc(O)cc2)c2ccccc2)cc1Cl (centres undefined),27%,?,3,12%,28µM*
Oc1ccc(N=Nc2n[nH]c(-c3ccc(Cl)cc3)n2)cc1,12%,?,-2,1.8µM*,4%
Cc1cccnc1NC(=S)NC(=O)c1cccs1,79µM*,-12%,1,-13%,-4%
COc1ccccc1C(=O)NCC(=O)NNc1ncnc(N)c1[N+](=O)[O-],7.1µM*,4%,-2,-16%,4%
O=[N+]([O-])c1cc(S(=O)(=O)O)cc([N+](=O)[O-])c1NN(c1ccccc1)c1ccccc1,-24%,nt,11,nt,nt
COc1ccc(C)cc1Nc1n[n+](-c2ccccc2)c(-c2ccc(OC)c(OC)c2OC)s1,-28%,nt,-2,nt,nt
COCCNC(=O)c1c(C)oc2nc(C)nc(N3CCOCC3)c12,nt,-2%,nt,-2%,-1%
Cc1c(C(=O)Nc2ccncc2)sc2nc(-c3ccc(F)cc3)cn12,-15%,-7%,-17,-13%,?
CCOc1ccc(N2C(=O)CN(O)C=C3N=c4ccccc4=C32)cc1,4.5µM*,-8%,-19,-10%,-8%
SMILES,Sfp PPTase inh,Tau fluor counter,FBPA coupling cs,Tau fibril ThT,Tau FP inhib
O=C(CCCN1C(=O)/C(=C\c2ccccc2)SC1=S)Nc1cccc(C(=O)O)c1,-2%,nt,7,nt,nt
C=CCOC(=O)C1=C(C)NC(SCC(=O)Nc2nccs2)=C(C#N)C1c1ccc(Cl)cc1 (centres undefined),-5%,10µM*[quencher],2,-17%,?
C[C@@H]1CC[C@H]2[C@H](C)[C@H]3CC[C@H]4C5[C@@H](O)CC6=CC(=O)CC[C@]6(C)[C@H]5C[C@H]4C3C(=O)N2C1 (some centres undefined),4%,-6%,0,-6%,-1%
COC(=O)c1ccc(NC(=O)NC(C)c2c(-n3cccc3)sc(C)c2C)cc1 (centres undefined),nt,?,nt,-2%,18µM*
COC(=O)c1ccccc1NC(=O)C1CCCN(C(=O)c2cnn(-c3ccc(F)cc3)c2-n2cccc2)C1 (centres undefined),nt,-5%,nt,-11%,0%
CCOC(=O)c1sc(=S)n(Cc2ccccc2)c1N,-11%,16µM*[quencher],1,-15%,12%
Cc1oc(-c2ccc(C(=O)N(C)Cc3ccccc3)cc2)nc1CN1CCc2ccccc21,nt,-15%,nt,-17%,8%
CCc1ccc(OCC(=O)NCC(c2ccc(OC)cc2)N2CCOCC2)cc1 (centres undefined),nt,-9%,nt,2%,5%
Cc1nn(-c2ccccc2)cc1C(c1c(N)[nH]c(=S)[nH]c1=O)c1c(N)[nH]c(=S)[nH]c1=O,22µM*,?,7,?,-14%
COc1ccccc1-c1noc(-c2ccc(N3CCOCC3)c([N+](=O)[O-])c2)n1,nt,2%,nt,3%,4%
COc1cc(Cl)c(NC(=O)c2cc3ccccn3n2)c(OC)c1,nt,?,nt,?,-3%
COc1ccc(C2=CC3=C(Br)C(=O)C(C)(OC(=O)CCc4ccccc4)C(=O)C3=CO2)cc1 (centres undefined),-15%,-5%,0,-2%,5%
Cc1cc(C)c2cc(C(c3nnnn3C3CCCC3)N3CCOCC3)c(=O)[nH]c2c1 (centres undefined),56µM*,-7%,-14,?,?
O=C(CC1SC(=Nc2ccccc2)N(CCc2c[nH]c3ccccc23)C1=O)Nc1ccccc1F (centres undefined),?,13µM*[quencher],0,-15%,-6%
C/C(CC(=O)N1CCCC1)=N\NC(=O)c1cc2ccccc2cc1O,-26%,?,-65*,13µM*,-15%
O=C1OC(Nc2ncccn2)c2ccccc21 (centres undefined),15%,-6%,0,-9%,-4%
CCN(CC)S(=O)(=O)c1cc(C(=O)Nc2cc(Cl)ccc2N2CCN(C)CC2)ccc1Cl,50µM*,-23%,-2,?,8%
Cc1ccc(S(=O)(=O)c2[nH]c(-c3ccccc3)nc2SCC(N)=O)cc1,nt,-12%,nt,-4%,-7%
CCOC(=O)c1c(NC(=O)CSc2cn(CCNC(=O)c3ccc(OC)c(OC)c3)c3ccccc23)sc2c1CCCC2,nt,?,nt,?,-13%
COc1ccc(OC)c(/C=N/NC(=O)c2cc3c(OC)cc(OC)cc3[nH]2)c1,19%,8.9µM*[quencher],4,5µM*,?
CS(=O)(=O)Nc1cccc(-c2ccc3ncnc(NCc4cccnc4)c3c2)c1,24%,-14%,-1,-4%,?
O=c1c2cn[nH]c2[nH]c(=S)n1-c1cccc2ccccc12,-22%,-12%,-3,-16%,1%
